Screening data from PubChem BioAssay.
Most compounds without a hit are left out; they make up all but 10% or so of the library.
ALDH1A1 inh: blocks purified human ALDH1A1 activity; 220,000 tested, 7.3% active; Potency, µM (highest dose often 75.3 µM), most hits filed as inhibitors; Purified ALDH1A1, NADH fluorescence, propionaldehyde substrate; P00352; active = well fitted inhibition curve with a large enough effect, not every such curve was filed as active; inconclusive = small, poorly fitted or top-dose-only effect, or another doubt; inactive = no such curve, though single readings can be large or run the other way
Target sequence (P00352 whole entry, looked up): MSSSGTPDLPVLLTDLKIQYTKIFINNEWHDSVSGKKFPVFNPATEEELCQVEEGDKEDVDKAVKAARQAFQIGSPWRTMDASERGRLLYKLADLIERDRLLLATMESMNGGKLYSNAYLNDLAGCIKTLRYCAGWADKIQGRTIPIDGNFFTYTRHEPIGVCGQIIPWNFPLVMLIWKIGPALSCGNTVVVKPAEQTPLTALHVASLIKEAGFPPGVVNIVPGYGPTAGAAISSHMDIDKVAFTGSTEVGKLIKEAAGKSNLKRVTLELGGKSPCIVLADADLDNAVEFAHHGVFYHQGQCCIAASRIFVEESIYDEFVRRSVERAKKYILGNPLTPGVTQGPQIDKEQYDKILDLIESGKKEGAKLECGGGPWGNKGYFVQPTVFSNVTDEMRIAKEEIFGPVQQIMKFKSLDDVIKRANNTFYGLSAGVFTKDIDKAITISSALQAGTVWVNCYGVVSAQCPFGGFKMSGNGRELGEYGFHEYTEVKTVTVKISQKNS
aGal spleen mod: inhibits or activates alpha-galactosidase in human spleen homogenate | P06280 | human spleen homogenate, 4MU-alpha-Gal fluorescence, 40 min | Potency, µM (series often up to 80 µM), hits mostly inhibitors | 240,000 tested, 0.008% active | AID 2107
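Human spleen homogenate (1 ug) was the enzyme source, with 4-methylumbelliferyl-alpha-D-galactopyranoside (1 mM final) in pH 5.0 citrate buffer with 0.01% Tween-20. Compounds were titrated; after 40 min at 37C, NaOH/glycine stop, 4-MU fluorescence read; AC50 from Hill fits.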
HPGD inh: HPGD (human) dehydrogenase inhibition; purified HPGD, NADH fluorescence kinetic, PGE2 substrate; Potency, µM, usual class: inhibitors; 150,000 tested, 4.3% active; active = well fitted inhibition curve with a large enough effect, not every such curve was filed as active; inconclusive = small, poorly fitted or top-dose-only effect, or another doubt; inactive = no such curve, though single readings can be large or run the other way
Target sequence (P15428 whole entry, looked up): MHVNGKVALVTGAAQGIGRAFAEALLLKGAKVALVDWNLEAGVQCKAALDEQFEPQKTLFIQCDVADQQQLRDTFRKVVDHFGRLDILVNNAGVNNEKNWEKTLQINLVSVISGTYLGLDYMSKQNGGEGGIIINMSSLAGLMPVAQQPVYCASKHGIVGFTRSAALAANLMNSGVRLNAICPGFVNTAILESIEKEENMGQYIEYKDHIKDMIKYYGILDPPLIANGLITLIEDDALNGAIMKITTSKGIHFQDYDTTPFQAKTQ
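NADH formation kinetics: reaction with 30 uM PGE2 and 1 mM NAD+ (final), 20 nM enzyme, Tris-HCl pH 8 with Tween 20, after 15 min compound preincubation at room temperature. Fluorescence change, last versus first of five reads.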
GLA inh pH 4.5: inhibitors of human alpha-galactosidase A at pH 4.5 | P06280 | purified enzyme, 4-MU-alpha-Gal fluorescence, pH 4.5 | activity change, negative = inhibition, % at 105 µM | 230,000 tested, under 10 active
12-hLO inh: inhibitors of human 12-lipoxygenase (ALOX12). P18054. purified 12-hLO, xylenol orange hydroperoxide absorbance. Potency, µM (doses to about 57.1 µM), usual class: inhibitors. 150,000 tested, 0.12% active. AID 1452; note: nearly all actives have a fitted effect of over 55% in size
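150 nM 12hLO, 25 mM Hepes pH 7.0 + 0.01% Triton X-100; cpd preinc 15 min RT; 40 uM arachidonic acid, 30 min RT; Fe-XO 30 min; A573/A405 ratio as read-out.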
PNC inhibitor: perinucleolar compartment assembly inhibition; activity change (PNC), negative = inhibition, % at 10 µM; PC3M PTB-GFP, PNC prevalence imaging, 16 h; stronger effect = lower value; 140,000 tested, 3.1% active;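 active = readout at or below -70, meaning at least 70% loss of cells showing the perinucleolar compartment, a nuclear body marking cancer cells; inconclusive = readout between -30 and a set limit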
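PC3M cells stably expressing PTB-GFP, 750–1000 cells/well, treated 16 h at 37 °C with compound (23 nl of library stock), in duplicate. After paraformaldehyde fixation and Hoechst stain, imaged at 20x; PNC prevalence scored by image analysis.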
Large screens that a line does not name were inactive. Unless noted, calls come from the whole dose curve; as a rule, active = well fitted curve in the direction sought with a large enough effect; inconclusive = small, poorly fitted or top-dose-only effect, or another doubt; inactive = no such curve, though single readings can be large; an effect the other way counts as inactive or inconclusive.

Cc1ccc(C(=O)O/N=C\c2ccc(N3CCCCC3)c([N+](=O)[O-])c2)cc1	ALDH1A1 inh 1.4µM, PNC inhibitor inconclusive
COc1ccc(CNc2nc(-c3cccnc3)nn2C(=O)C(C)C)cc1	none (no result: HPGD inh, 12-hLO inh, PNC inhibitor)
N#CCc1ccc(NC(=O)/C=C/c2ccc([N+](=O)[O-])o2)cc1	ALDH1A1 inh 20µM (no result: HPGD inh, 12-hLO inh, PNC inhibitor)
N=C(N)SCc1cccc(-c2nc3ccccc3c(=O)o2)c1	none (no result: aGal spleen mod, GLA inh pH 4.5, PNC inhibitor)
COc1cc(NC(=O)c2cccs2)c(C(=O)OCC(=O)NC(=O)NCc2ccccc2)cc1OC	ALDH1A1 inh inconclusive, HPGD inh inconclusive, PNC inhibitor inconclusive
CCCCN1C(=O)C(=Nc2cccc3cnccc23)c2ccccc21	ALDH1A1 inh 0.63µM (no result: HPGD inh, 12-hLO inh, PNC inhibitor)
CCc1ccc(NC(=O)CSCCO)cc1	HPGD inh 20µM
O=C(Nc1ccc2c(c1)OCCO2)C1CCCN(S(=O)(=O)c2cccc3nsnc23)C1 (centres undefined)	PNC inhibitor -113
CCN1CCN(c2nc3c(c(=O)[nH]c(=O)n3C)n2CCSc2nc3ccccc3s2)CC1	none
NC(=S)c1ccc[n+]([C@@H]2O[C@@H](COP(=O)([O-])OP(=O)(O)OC[C@H]3O[C@@H](n4cnc5c(N)ncnc54)[C@H](OP(=O)(O)O)[C@H]3O)C(O)C2O)c1 (some centres undefined)	ALDH1A1 inh 28.2µM, HPGD inh inconclusive (no result: 12-hLO inh, PNC inhibitor)
COC(=O)C1=C(C)OC(N)=C(C#N)C1c1ccc(OC)c(OC)c1OC (centres undefined)	PNC inhibitor inconclusive
CCOC(=O)Cc1csc(-n2sc3ccccc3c2=O)n1	ALDH1A1 inh 3.55µM, HPGD inh 1.41µM, 12-hLO inh 4.47µM
Cc1ccc(/C=C2/NC(=O)N(Cc3ccccc3F)C2=O)s1	ALDH1A1 inh inconclusive (no result: HPGD inh, 12-hLO inh, PNC inhibitor)
COc1ccc(-n2nnnc2S(=O)(=O)CC(=O)N2CCCCC2)cc1	ALDH1A1 inh 6.3µM, HPGD inh 14µM
CCCCCCCCCCCCCCCC(=O)NC(C)C	none (no result: PNC inhibitor)
CCCC(=O)N1CCN(c2ccc(NC(=S)NC(=O)c3cccc(C)c3)cc2)CC1	ALDH1A1 inh 20µM (no result: HPGD inh, 12-hLO inh, PNC inhibitor)
O=C(O)C1CC(=O)N(c2ccc(OCc3c(F)cccc3Cl)cc2)C1 (centres undefined)	HPGD inh 1.6µM, PNC inhibitor -108
Cc1cc(Br)ccc1OCC(=O)N1CCCCCC1	ALDH1A1 inh inconclusive, HPGD inh 40µM
CCOc1ccc(OCCSc2nnnn2-c2ccccc2)cc1	ALDH1A1 inh 14µM
CCOC(=O)CC(C(=O)OCC)C1CCCCC1=O (centres undefined)	none (no result: 12-hLO inh, PNC inhibitor)
CS[C@]12C(=O)C[C@]3(C)[C@@H](CC[C@@]3(O)C(=O)CO)[C@@H]1CCC1=CC(=O)CC[C@]12C	none (no result: aGal spleen mod, GLA inh pH 4.5, PNC inhibitor)
COc1ccc(CCNC(=O)c2cc(=O)[nH]c3ccc(Br)cc23)cc1OC	PNC inhibitor -112.6
Nc1ccc(Sc2nnnn2-c2ccccc2)c(Cl)c1	ALDH1A1 inh 22.4µM, PNC inhibitor inconclusive
NS(=O)(=O)c1ccc(NNC(=O)c2ccccc2)cc1	none (no result: ALDH1A1 inh, HPGD inh, 12-hLO inh, PNC inhibitor)
CCOC(=O)N1CCN(C(=O)CCCn2c(=O)[nH]c3ccccc3c2=O)CC1	PNC inhibitor inconclusive
CCN(CC)CC(=O)Nc1c(C)cc(C(C)(C)C)cc1C	HPGD inh 25.1µM, PNC inhibitor inconclusive
CCOC(=O)C1=NN(C(=O)COc2ccccc2)C(O)(c2ccc(Cl)cc2)C1 (centres undefined)	none (no result: HPGD inh, 12-hLO inh, PNC inhibitor)
O=CC1=C(N2CCOCC2)/C(=C/c2ccc(Cl)cc2)CC1	ALDH1A1 inh 11µM (no result: HPGD inh, 12-hLO inh, PNC inhibitor)
CCOc1ccc2c(c1)C(N(CCN1CCOCC1)C(=O)Nc1ccccc1)CC(C)(C)O2 (centres undefined)	none (no result: HPGD inh, 12-hLO inh, PNC inhibitor)
COc1ccccc1-c1ccc2ncnc(Nc3ccccc3)c2c1	ALDH1A1 inh inconclusive (no result: HPGD inh, GLA inh pH 4.5, 12-hLO inh, PNC inhibitor)
O=C1CC(=O)N(CCc2ccccc2)C(=O)N1CCc1ccccc1	PNC inhibitor inconclusive
N/C(=N\OC(=O)Oc1ccccc1)c1ccc([N+](=O)[O-])cc1	PNC inhibitor -121
CCC(=O)NCCC(c1ccco1)c1ccccc1OC (centres undefined)	HPGD inh inconclusive
Cc1c(C(=O)OCC(C)C)[nH]c2c1C(=O)CC(c1ccco1)C2 (centres undefined)	ALDH1A1 inh 11µM, PNC inhibitor -88
Cc1cc2cc(CN(Cc3nnnn3C3CCCCC3)CC3CCCO3)c(=O)[nH]c2cc1C (centres undefined)	ALDH1A1 inh inconclusive, 12-hLO inh inconclusive
CCOC(=O)c1cc(C(=O)OCC)c(=O)[nH]c1N1CCCCC1	none (no result: HPGD inh, 12-hLO inh, PNC inhibitor)
Cc1ccc(NC(=S)NNC(=O)Nc2ccccc2)cc1	ALDH1A1 inh 2.2µM (no result: HPGD inh, 12-hLO inh, PNC inhibitor)
O=C(O)COc1ccccc1C1C2C(=O)N(c3ccccc3)C(=O)C2ON1c1ccccc1 (centres undefined)	ALDH1A1 inh 25.1µM
Cc1ccc(CC(=O)Nc2nc3c(s2)CCCC3)cc1	PNC inhibitor -100.3
O=C(NC(=S)Nc1cccc([N+](=O)[O-])c1)c1ccccc1	none (no result: ALDH1A1 inh, HPGD inh, 12-hLO inh, PNC inhibitor)
COc1ccc2[nH]cc(CCNc3cc(-c4ccc(C(=O)N(C)C)cc4)ncn3)c2c1	none (no result: HPGD inh, GLA inh pH 4.5, 12-hLO inh, PNC inhibitor)
COc1ccc(NC(=O)N2CCCC3(CCN(C(=O)c4cnccn4)CC3)C2)cc1	none (no result: GLA inh pH 4.5, PNC inhibitor)
COC(=O)c1ccc(C(NC(=O)OCc2ccccc2)/C(=C/[C@@H](C)C(=O)NCC2CC2)c2cccnc2)cc1 (some centres undefined)	none (no result: PNC inhibitor)
Cc1cc(Cl)ccc1Oc1ncnc2oc(-c3ccccc3)cc12	ALDH1A1 inh inconclusive, HPGD inh inconclusive, PNC inhibitor -94
COC(=O)N1CCC[C@@]2(CCN(Cc3nccs3)C2)C1	none (no result: GLA inh pH 4.5, PNC inhibitor)
CCc1ccc(NC(=O)Cn2c3[n+](c4c(F)c(F)ccc42)CCCCC3)cc1	ALDH1A1 inh 10µM (no result: HPGD inh, 12-hLO inh, PNC inhibitor)
C/C(CC(=O)NC1CCCC1)=N\NC(=O)c1ccc([N+](=O)[O-])c(Cl)c1	ALDH1A1 inh inconclusive
O=C(O)c1nn(CC(=O)N2CCN(S(=O)(=O)c3ccc(Cl)cc3)CC2)c(=O)c2ccccc12	none (no result: ALDH1A1 inh, HPGD inh, 12-hLO inh, PNC inhibitor)
O=C1c2ccccc2C(=O)N1c1cccc(-c2csc(Nc3ccc4c(c3)OCO4)n2)c1	ALDH1A1 inh 7.1µM
O=C(Nc1nccs1)c1cncc(Br)c1	none (no result: HPGD inh, 12-hLO inh, PNC inhibitor)
CC1=NN(C(C#N)c2cccc([N+](=O)[O-])c2)C(C)(C)C1 (centres undefined)	ALDH1A1 inh inconclusive, PNC inhibitor inconclusive
O=C(c1cccc(F)c1F)N1CCCC1	HPGD inh 28µM
Clc1ccc(C2=NNC(=NCC3CCCO3)SC2)cc1 (centres undefined)	ALDH1A1 inh 8.9µM, HPGD inh inconclusive
CC(C(=O)Nc1sc2c(c1C(=O)NCc1ccco1)CCCC2)N1C(=O)c2ccccc2C1=O (centres undefined)	none
